Experimental findings from PubChem BioAssay (NCATS) are described below.

Molecules are shown by their SMILES. “And” between values parts separate entries of the source, which are not always exact repeats. Identical values can stand only once. Inconclusive results are not listed. A number with no mark means an inactive call. The source made the active and inactive calls. Calls come from the whole dose curve.

Chain of Peroxisome proliferator-activated receptor delta (Homo sapiens) (Q03181 whole entry, looked up): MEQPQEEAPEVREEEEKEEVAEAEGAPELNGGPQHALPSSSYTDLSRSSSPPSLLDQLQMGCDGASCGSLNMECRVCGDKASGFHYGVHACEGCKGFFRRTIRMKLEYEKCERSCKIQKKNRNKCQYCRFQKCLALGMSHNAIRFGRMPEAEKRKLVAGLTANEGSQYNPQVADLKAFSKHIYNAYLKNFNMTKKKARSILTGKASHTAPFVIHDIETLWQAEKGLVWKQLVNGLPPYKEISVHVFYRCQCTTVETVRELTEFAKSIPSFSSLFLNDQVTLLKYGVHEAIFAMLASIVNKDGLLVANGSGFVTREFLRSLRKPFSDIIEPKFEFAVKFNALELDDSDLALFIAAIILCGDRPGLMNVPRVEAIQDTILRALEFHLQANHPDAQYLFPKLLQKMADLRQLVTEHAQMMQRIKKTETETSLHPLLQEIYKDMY
Chain of Bile acid receptor (Homo sapiens) (Q96RI1 whole entry, looked up): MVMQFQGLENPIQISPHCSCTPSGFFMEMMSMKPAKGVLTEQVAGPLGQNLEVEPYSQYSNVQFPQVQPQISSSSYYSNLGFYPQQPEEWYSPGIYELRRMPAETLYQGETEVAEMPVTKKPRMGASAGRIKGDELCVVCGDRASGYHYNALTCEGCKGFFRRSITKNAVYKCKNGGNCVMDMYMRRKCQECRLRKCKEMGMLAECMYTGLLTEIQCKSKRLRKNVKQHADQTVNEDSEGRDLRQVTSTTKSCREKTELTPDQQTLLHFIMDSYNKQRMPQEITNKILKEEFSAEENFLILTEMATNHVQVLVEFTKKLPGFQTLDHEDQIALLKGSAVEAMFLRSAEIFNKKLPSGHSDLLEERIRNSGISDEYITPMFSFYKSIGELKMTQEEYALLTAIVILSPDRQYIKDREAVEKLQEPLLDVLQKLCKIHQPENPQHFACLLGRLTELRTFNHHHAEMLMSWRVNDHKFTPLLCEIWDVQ

One assay has as its target Bile acid receptor (Homo sapiens) (UniProt Q96RI1). The assay is described as follows: qHTS assay for small molecule agonists of farnesoid X receptor signaling (AID 588527).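 Note: 0% = vehicle basal and 100% = reference agonist.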 The note with it: HEK293T FXR-UAS-bla, beta-lactamase ratio, 16 h; activation: hits give high values. The gist of the method: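 Agonist-mode beta-lactamase reporter in GeneBLAzer FXR-UAS-bla HEK293T cells, titration up to 92 uM, 16 h exposure at 37 C, CCF4 fluorescence. Response scaled to DMSO (0%) and 100 uM chenodeoxycholic acid (100%), then Hill-fitted for EC50 and efficacy.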
On the technique in general: In qHTS, concentration-response curves come from the screen itself.
As to `O=C(O)c1ccc(CO)o1`, the activation is 0.258%.

Turning to `C[Si](C)(Cl)[Si](C)(C)Cl`, the activation was 0.0904%.

On to `CCCCCCCCCCCCc1ccccc1`, for which the activation was 3.31%.

Turning to `CC(=O)c1cccc([N+](=O)[O-])c1`, the activation is -1.11%.

As for `CC1(C)C(=O)N(Br)C(=O)N1Br`, the activation is 1.27%.

On to `Cc1ccccc1C#N`, for which the activation was -0.262%.

Regarding `Nc1cc(Cl)c(N)c(Cl)c1`, the activation is -3.48%.

Turning to `CC(C=O)Cc1ccc(C(C)(C)C)cc1` (stereo not given), the activation was 0.434% and 1.86%.

With `C=CC(=O)OCCOCCOCCOCCOC(=O)C=C`, the activation is 26.3%.

Consider `CC(C)(c1cc(Br)c(O)c(Br)c1)c1cc(Br)c(O)c(Br)c1`, for which the activation is 3.15% and 6.79% and 4.84%.

Turning to `CCOC(=O)NCCOc1ccc(Oc2ccccc2)cc1`, the activation is 2.99%.

As to `NCCCCCCCCCCC(=O)O`, the activation is 1.65%.

For the compound `Cc1ccc(C)o1`, the activation is 1.14%.

For `CC(C)(C)c1ccc(C(=O)O)cc1`, the activation was -9.49%.

As for `C[Si](C)(C)O[Si](C)(C)C`, the activation is -0.871%.

Consider `O=C(O)c1ccc([N+](=O)[O-])cc1`, for which the activation is -2.8% and 1.45%.

`CN(C)CCOCCN(C)C`: the activation was -0.638%.

For the compound `C1=C/CC/C=C/CC/C=C/CC/1`, the activation is -1.27%.

For the compound `CC(C)OC(=O)c1ccccc1C(=O)OC(C)C`, the activation was 0.429%.

For the compound `C=C[Si](OCCOC)(OCCOC)OCCOC`, the activation was -1.57%.

Take `c1ccc2[nH]cnc2c1`: the activation is -1.83%.

Consider `CC(C)=CCC[C@@H](C)[C@H]1CC[C@@]2(C)C3=C(CC[C@]12C)[C@@]1(C)CC[C@H](O)C(C)(C)[C@@H]1CC3`, for which the activation is -5.29%.

Take `Nc1ncnc2c1ncn2[C@H]1CC[C@@H](CO)O1`: the activation is 0.029% and -3.36%.

On to `CCCOCC(C)OCC(C)O` (stereo not given), for which the activation was 1.34%.

In the case of `CC1=CC(=O)CC(C)(C)C1(O)/C=C/C(C)=C\C(=O)O` (stereo not given), the activation was -3.19%.

With `C/C(Cl)=C/CCl`, the activation was 0.345%.

In the case of `O=C(O)c1ccccc1[N+](=O)[O-]`, the activation is -1.37%.

With `CCCCCCCCCCCCCCCCCC(=O)OC[C@@H](O)[C@H]1OC[C@H](O)[C@H]1O`, the activation is 5.18%.

In the case of `C[Si](Cl)(Cl)c1ccccc1`, the activation is 0.0023%.

On to `NCCCCCCCCCCCC(=O)O`, for which the activation was 0.942%.

Consider `c1ccc(B(c2ccccc2)c2ccccc2)cc1`, for which the activation was 2.92%.

With `O=c1n(CCO)c(=O)n(CCO)c(=O)n1CCO`, the activation is 0.713%.

Consider `C(=C/c1ccccc1)/c1ccccc1`, for which the activation was -2.54%.

With `O=C(Cl)c1cccc([N+](=O)[O-])c1`, the activation was -3.83%.

For the compound `O=C(OCCOCCOC(=O)c1ccccc1)c1ccccc1`, the activation was -0.568%.

Consider `O=C(O)C(c1ccc(Cl)cc1)c1ccc(Cl)cc1`, for which the activation is -2.74%.

As to `Cl[Si](Cl)(Cl)c1ccccc1`, the activation was 0.575%.

Regarding `c1ccc(-c2ccc(-c3ccccc3)cc2)cc1`, the activation was 2.41%.

As to `COC(=O)c1ccccc1S(=O)(=O)NC(=O)Nc1nc(OC(F)F)cc(OC(F)F)n1`, the activation is 2.12%.

In the case of `CCCCCO`, the activation was -1.91%.

A further assay has as its target Peroxisome proliferator-activated receptor delta (Homo sapiens) (UniProt Q03181). The assay can be described thus: qHTS assay for small molecule agonists of peroxisome proliferator-activated receptor delta signaling (AID 588534).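 Note: 0% = DMSO basal wells and 100% = positive control agonist at 10 µM.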 Conditions: HEK293T PPARdelta-UAS-bla, beta-lactamase ratio, 18 h; series mostly up to 76.7 µM; activation: at the top concentration. A digest of the protocol:
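Reporter cells were plated and held 5 hrs at 37 C before compounds were added. After 18 hrs at 37 C, CCF4 dye was loaded for 2 hrs at RT and fluorescence measured.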
Regarding `O=C(O)c1ccc(CO)o1`, the “activation” value is -2.71%.

For the compound `C[Si](C)(Cl)[Si](C)(C)Cl`, the “activation” value is -3.96%.

On to `CCCCCCCCCCCCc1ccccc1`, for which the “activation” value was 7.07%.

With `CC(=O)c1cccc([N+](=O)[O-])c1`, the “activation” value is 7.07%.

On to `CC1(C)C(=O)N(Br)C(=O)N1Br`, for which the “activation” value was 2.37%.

Take `Cc1ccccc1C#N`: the “activation” value was -1.07%.

For `Nc1cc(Cl)c(N)c(Cl)c1`, the result was inactive.

Consider `CC(C=O)Cc1ccc(C(C)(C)C)cc1` (stereo not given), for which the outcome was inactive.

With `C=CC(=O)OCCOCCOCCOCCOC(=O)C=C`, the “activation” value is -0.244%.

As to `CC(C)(c1cc(Br)c(O)c(Br)c1)c1cc(Br)c(O)c(Br)c1`, the outcome was inactive.

Take `CCOC(=O)NCCOc1ccc(Oc2ccccc2)cc1`: the “activation” value was 0.319%.

Regarding `NCCCCCCCCCCC(=O)O`, the “activation” value is 1.71%.

As for `Cc1ccc(C)o1`, the “activation” value was 6.27%.

In the case of `CC(C)(C)c1ccc(C(=O)O)cc1`, the “activation” value was -2.69%.

With `C[Si](C)(C)O[Si](C)(C)C`, the “activation” value is 4.07%.

For the compound `O=C(O)c1ccc([N+](=O)[O-])cc1`, the outcome was inactive.

On to `CN(C)CCOCCN(C)C`, for which the “activation” value was -1.52%.

Take `C1=C/CC/C=C/CC/C=C/CC/1`: the “activation” value is -2.7%.

As for `CC(C)OC(=O)c1ccccc1C(=O)OC(C)C`, the “activation” value is -0.726%.

As to `C=C[Si](OCCOC)(OCCOC)OCCOC`, the “activation” value is 6.37%.

Consider `c1ccc2[nH]cnc2c1`, for which the “activation” value was 2.59%.

In the case of `CC(C)=CCC[C@@H](C)[C@H]1CC[C@@]2(C)C3=C(CC[C@]12C)[C@@]1(C)CC[C@H](O)C(C)(C)[C@@H]1CC3`, the “activation” value is 0.221%.

Take `Nc1ncnc2c1ncn2[C@H]1CC[C@@H](CO)O1`: the result was inactive.

As for `CCCOCC(C)OCC(C)O` (stereo not given), the “activation” value was 1.3%.

Consider `CC1=CC(=O)CC(C)(C)C1(O)/C=C/C(C)=C\C(=O)O` (stereo not given), for which the “activation” value was 4.92%.

Take `C/C(Cl)=C/CCl`: the “activation” value was -5.25%.

Turning to `O=C(O)c1ccccc1[N+](=O)[O-]`, the “activation” value was 10.5%.

As for `CCCCCCCCCCCCCCCCCC(=O)OC[C@@H](O)[C@H]1OC[C@H](O)[C@H]1O`, the “activation” value is 4.06%.

Turning to `C[Si](Cl)(Cl)c1ccccc1`, the “activation” value is -3.04%.

With `NCCCCCCCCCCCC(=O)O`, the “activation” value was -0.328%.

As for `c1ccc(B(c2ccccc2)c2ccccc2)cc1`, the “activation” value is -5.53%.

Take `O=c1n(CCO)c(=O)n(CCO)c(=O)n1CCO`: the “activation” value was 3.81%.

For `C(=C/c1ccccc1)/c1ccccc1`, the “activation” value is 10.2%.

On to `O=C(Cl)c1cccc([N+](=O)[O-])c1`, for which the “activation” value was 0.585%.

Take `O=C(OCCOCCOC(=O)c1ccccc1)c1ccccc1`: the “activation” value was -2.93%.

As for `O=C(O)C(c1ccc(Cl)cc1)c1ccc(Cl)cc1`, the “activation” value is -12.7%.

For `Cl[Si](Cl)(Cl)c1ccccc1`, the “activation” value is 0.851%.

Consider `c1ccc(-c2ccc(-c3ccccc3)cc2)cc1`, for which the “activation” value was 2.97%.

With `COC(=O)c1ccccc1S(=O)(=O)NC(=O)Nc1nc(OC(F)F)cc(OC(F)F)n1`, the “activation” value is 4%.

On to `CCCCCO`, for which the “activation” value was 7.52%.
